For assay [1], the target named is Peroxisome proliferator-activated receptor delta (Homo sapiens) (UniProt Q03181). Nature of the assay: qHTS assay for small molecule agonists of peroxisome proliferator-activated receptor delta signaling (AID 588534).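 Note: 0% = DMSO basal wells and 100% = positive control agonist at 10 µM.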 In outline:
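Titration series tested in agonist mode on beta-lactamase reporter cells; 18 hrs at 37 C after a 5 hr pre-incubation. Readout: CCF4 fluorescence, 2 hrs RT. Hill equation gives EC50 and maximal response.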
(In general: Quantitative high-throughput screening tests each substance at several concentrations.)

Assay [2] is described as follows: qHTS assay for small molecule antagonists of peroxisome proliferator-activated receptor delta signaling (AID 588535; active = well fitted inhibition curve with a large enough effect in the signal ratio, with a control signal flat, not every such curve was filed as active; the % refers to the signal ratio;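 for max response: cells co-treated with a PPAR-delta agonist as stimulator during compound exposure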). The note with it: HEK293T PPARd-UAS-bla, beta-lactamase FRET ratio, 18 h; 460 nm channel. An outline of the steps:
(§1)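 Beta-lactamase reporter read-out (405 nm excitation, 460/530 nm emission) after CCF4 loading for 2 hrs at RT. HEK293T PPAR-delta-UAS-bla cells, 2% charcoal/dextran FBS, compounds for 18 hrs at 37 C. Hill fit gave IC50 and efficacy.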

The target in assay [3] is Peroxisome proliferator-activated receptor delta (Homo sapiens) (UniProt Q03181). The description is as above. An outline of the steps:
as §1

In assay [4] the target is Peroxisome proliferator-activated receptor gamma (Homo sapiens) (UniProt P37231). Briefly: qHTS assay for small molecule agonists of peroxisome proliferator-activated receptor gamma signaling (AID 588536; active = well fitted curve in the direction sought with a large enough effect in the signal ratio, with a control signal flat, not every such curve was filed as active; the % refers to the signal ratio;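 note: 0% = DMSO basal wells and 100% = rosiglitazone at 2 µM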). An outline of the steps: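 This is an agonist-mode beta-lactamase reporter assay in HEK293 PPAR-gamma-UAS-bla cells with 1% charcoal/dextran FBS. Compound titrations ran 16 h at 37 C before CCF4 detection. EC50 and efficacy are Hill fits scaled to 2 uM rosiglitazone (100%) and DMSO basal.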

Assay [5] shares this target. Briefly: qHTS assay for small molecule antagonists of peroxisome proliferator-activated receptor gamma signaling (AID 588537; active = well fitted inhibition curve with a large enough effect in the signal ratio, with a control signal flat, not every such curve was filed as active; the % refers to the signal ratio;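 note: reporter cells co-stimulated with 50 nM rosiglitazone agonist during compound treatment; % of control where 0% means no effect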). An outline of the steps:
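Read-out: CCF4 fluorescence (ex 405, em 460/530 nm) after 2 h at RT. Cells were HEK293 carrying a UAS-bla reporter and treated 16 h at 37 C with compound plus rosiglitazone (50 nM final). Normalized to rosiglitazone and DMSO.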

The target of assay [6] is Vitamin D3 receptor (Homo sapiens) (UniProt P11473). Briefly: qHTS assay for small molecule antagonists of vitamin D receptor signaling (AID 588541).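 Note: receptor activated by calcitriol during compound treatment; series mostly up to about 77 µM; % is set by controls: 0 for no effect and ±100 for the full control effect.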 In outline: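 VDR-UAS-bla HEK293T cells in 2% charcoal-stripped FBS were stimulated with 1-alpha,25-dihydroxyvitamin D3 (3 nM final) plus compound for 16 h at 37 C. The beta-lactamase CCF4 readout was normalized to 50 nM agonist and DMSO, and Hill fits gave IC50.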

For assay [7] the target is unchanged. Nature of the assay: qHTS assay for small molecule agonists of vitamin D receptor signaling (AID 588543).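 Note: 0% = DMSO basal and 100% = reference agonist control.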 An outline of the steps:
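qHTS in agonist mode: compound titrations stimulate a VDR-driven β-lactamase reporter in HEK293T cells over 16 h at 37 °C. Response normalized to 50 nM 1α,25-dihydroxyvitamin D3 = 100%, DMSO = 0%; Hill fitting gives EC50 and maximal response.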

Assay [8] has as its target Retinoic acid receptor RXR-alpha (Homo sapiens) (UniProt P19793). Briefly: qHTS assay for small molecule agonists of retinoid X receptor alpha signaling (AID 588544).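 Note: 0% = DMSO basal wells and 100% = reference agonist.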
For assay [9], the target named is Thyroid hormone receptor beta (Homo sapiens) (UniProt P10828). Briefly: qHTS assay for small molecule agonists of thyroid hormone receptor beta signaling (AID 588545).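 Note: 0% = DMSO only and 100% = 10 nM T3.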 In outline: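 Stimulation of a TR-driven beta-lactamase reporter was quantified in GripTite HEK 293 cells. Compound series ran for 18 hrs; curves were normalized to T3 and DMSO controls and fitted to yield EC50.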

Assay [10] is described as follows: qHTS assay for small molecule antagonists of retinoid X receptor alpha signaling (AID 588546; active = well fitted inhibition curve with a large enough effect in the signal ratio, with a control signal flat, not every such curve was filed as active; the % refers to the signal ratio;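 note: cells stimulated with 9-cis-retinoic acid as agonist; % is set by controls: 0 for no effect and ±100 for the full control effect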). Conditions: HEK293T RXRa-UAS-bla, beta-lactamase ratio, antagonist mode; measured here: W530 green channel, cytotoxicity proxy. An outline of the steps: (§2)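 Beta-lactamase reporter inhibition, read as CCF4 fluorescence ratio (ex 405, em 460/530 nm) after 2 h at RT. HEK293T UAS-bla cells, 2500/well, were stimulated with 9-cis-RA at 500 or 100 nM final alongside test compound for 18 h at 37 C.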

Assay [11] deals with Retinoic acid receptor RXR-alpha (Homo sapiens) (UniProt P19793). The assay is described as above. Conditions: HEK293T RXRa-UAS-bla, beta-lactamase ratio, antagonist mode. In outline:
as §2

Assay [12] concerns the target Thyroid hormone receptor beta (Homo sapiens) (UniProt P10828). Briefly: qHTS assay for small molecule antagonists of thyroid hormone receptor beta signaling (AID 588547; active = well fitted inhibition curve with a large enough effect in the signal ratio, with a control signal flat, not every such curve was filed as active; the % refers to the signal ratio;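 note: cells stimulated with 0.4 nM T3 agonist during compound exposure; series mostly up to about 77 µM; % is set by controls: 0 for no effect and ±100 for the full control effect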). Conditions: TR-UAS-bla HEK293, beta-lactamase ratio, antagonist mode, 18 h. An outline of the steps: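 TR-UAS-bla GripTite HEK293 cells in 2% charcoal/dextran FBS medium; compounds 0.59 nM to 92 uM with T3 at 0.4nM final, 18 h at 37 C. Beta-lactamase read by CCF4 fluorescence (460/530 nm); Hill fits gave IC50 and efficacy.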

Assay [13] in a line: qHTS assay for small molecule activators of the nuclear factor-kappa B (NF-kB) signaling pathway (AID 651749; active = well fitted activation curve with a large enough effect in the signal ratio; the % refers to the signal ratio; note: series mostly up to about 77 µM; % of control where 0% means no effect). The note with it: NF-kB-bla ME-180 cells, beta-lactamase FRET ratio, 16 h; activation: stronger effect = higher value. In outline: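 NF-kB-bla ME-180 cells, 2,000/well; 23 nL compound or DMSO pinned; 16 hr, 37C/5% CO2; beta-lactamase FRET read-out.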
The nature of assay [14]: qHTS assay for environmental chemicals that activate the Aryl hydrocarbon Receptor (AhR) signaling pathway (AID 651777; active = well fitted curve in the direction sought with a large enough effect; an effect the other way counts as inactive or inconclusive; note: % of control where 0% means no effect; nearly all actives have a fitted effect of over 15% in size). Conditions: 1A2-DRE human hepatoma cells, luciferase, 24 h; activation: stronger effect = higher value. In outline:
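1A2-DRE human hepatoma reporter line; 1,200 cells/well; cmpd or DMSO 24 h, 37 C/5% CO2; One-Glo 30 min RT; luciferase lum.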

For assay [15], the target named is Peroxisome proliferator-activated receptor alpha (Homo sapiens) (UniProt Q07869). Nature of the assay: qHTS assay for small molecule agonists of the peroxisome proliferator-activated receptor alpha (PPARalpha) signaling pathway (AID 651778; active = well fitted curve in the direction sought with a large enough effect; an effect the other way counts as inactive or inconclusive; note: % of control where 0% means no effect). Conditions: PathHunter PPARalpha complementation, chemiluminescence, 6 h; max response: stronger effect = higher value. In outline:
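Enzyme-fragment complementation assay in which ligand-bound PPARalpha translocates and forms an active enzyme that generates chemiluminescence. Cells were plated overnight, exposed to compound for 6 hr at 37 C, and then given detection reagent for 60 min at room temperature.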

Assay [16] is described as follows: qHTS assay for small molecule agonists of the antioxidant response element (ARE) signaling pathway measured by Nrf2-dependant transcriptional activity (AID 720636; active = well fitted curve in the direction sought with a large enough effect in the repeat runs; an effect the other way counts as inactive or inconclusive;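 note: HepG2 cells with an ARE-driven luciferase reporter; % of control where 0% means no effect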). An outline of the steps:
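Cells: ARE-luc HepG2 with Nrf2-responsive luciferase. Medium contained 1% dialyzed FBS. Compound exposure lasted 16 hr at 37 C and 5% CO2, followed by ONE-Glo luciferase detection.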

Assay [17] in a line: qHTS assay for small molecule agonists of the antioxidant response element (ARE) signaling pathway measured by Nrf2-dependant transcriptional activity - cell viability counter screen (AID 720653; active = well fitted curve in the direction sought with a large enough effect in the repeat runs; an effect the other way counts as inactive or inconclusive; note: % is set by controls: 0 for no effect and ±100 for the full control effect). The note with it: ARE-bla HepG2 viability, CellTiter-Glo ATP luminescence, 16 h; max response: stronger effect = lower value. In outline: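 ARE-bla HepG2 cells treated with compounds for 16 h at 37C; this counter screen measures viability as intracellular ATP by CellTiter-Glo luminescence after 30 min at room temperature.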

Assay [18] in a line: qHTS assay for cell viability of HEK293 cells (AID 743288; active = well fitted curve in the direction sought with a large enough effect; an effect the other way counts as inactive or inconclusive; note: % is set by controls: 0 for no effect and ±100 for the full control effect; nearly all actives have a fitted effect of over 50% in size). The note with it: ATP luminescence (CellTiter-Glo), 18 h; max response: stronger effect = lower value. An outline of the steps:
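Quantitative high-throughput screen: compounds were pinned onto parental HEK293 cells (2,000 per well) after a minimum 5 h settling at 37 C, incubated 18 h at 37 C, and intracellular ATP measured by luciferase luminescence.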

Assay [19] in a line: qHTS assay for cell viability of the p53RE-bla HCT-116 cell line (AID 743292; active = well fitted curve in the direction sought with a large enough effect; an effect the other way counts as inactive or inconclusive; note: % is set by controls: 0 for no effect and ±100 for the full control effect; nearly all actives have a fitted effect of over 55% in size). An outline of the steps:
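HCT-116 p53RE-bla cells seeded 4,000/well; 5 h at 37 C; compound (DMSO) added; 16 h at 37 C; CellTiter-Glo added, 30 min RT; luminescence read.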

The target of assay [20] is Nuclear receptor subfamily 1 group I member 2 (Rattus norvegicus) (UniProt Q9R1A7). Nature of the assay: qHTS assay for small molecule activators of the rat pregnane X receptor (rPXR) signaling pathway (AID 651751; call rule not given here; note: 0% is about no effect). The note with it: rPXR reporter cells, luciferase (One-Glo), 24 h.
Assay [21] can be described thus: qHTS assay for small molecule activators of the human pregnane X receptor (PXR) signaling pathway (AID 720659; call rule not given here; note: 0% is about no effect).
In assay [22] the target is Voltage-gated inwardly rectifying potassium channel KCNH2 (Homo sapiens) (UniProt Q12809). Nature of the assay: qHTS Assay for Small Molecule Inhibitors of the Human hERG Channel Activity (AID 588834; active = well fitted curve in the direction sought with a large enough effect; an effect the other way counts as inactive or inconclusive;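 note: potency is the fitted concentration of half-maximal effect; lower thallium flux fluorescence means stronger hERG block; nearly all actives have a fitted effect of over 50% in size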). An outline of the steps:
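Cells were infected with hERG-BacMam virus for 4 hrs at room temperature, grown overnight, then seeded at 2000/well. After dye loading and roughly 10 min compound treatment, thallium influx was triggered and fluorescence recorded.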

The nature of assay [23]: qHTS assay for small molecule activators of the p53 signaling pathway (AID 651743; active = well fitted activation curve with a large enough effect in the signal ratio, not every such curve was filed as active; the % refers to the signal ratio; note: series mostly up to about 92 µM; % of control where 0% means no effect). The note with it: HCT-116 p53RE-bla, beta-lactamase FRET ratio, 16 h; activation: stronger effect = higher value. In outline:
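Reporter: beta-lactamase driven by p53 response elements, stably integrated in HCT-116 cells. Cells seeded at 4,000/well, 5 h preincubation, compound (DMSO) 16 h at 37 C; B/G FRET substrate 2 h RT; fluorescence intensity read.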

Inconclusive results are not listed. The source made the active and inactive calls. Unless noted, calls come from the whole dose curve.

Data on 8 compounds can be found in PubChem BioAssay (NCATS).

Sequence of Peroxisome proliferator-activated receptor delta (Homo sapiens) (Q03181 whole entry, looked up): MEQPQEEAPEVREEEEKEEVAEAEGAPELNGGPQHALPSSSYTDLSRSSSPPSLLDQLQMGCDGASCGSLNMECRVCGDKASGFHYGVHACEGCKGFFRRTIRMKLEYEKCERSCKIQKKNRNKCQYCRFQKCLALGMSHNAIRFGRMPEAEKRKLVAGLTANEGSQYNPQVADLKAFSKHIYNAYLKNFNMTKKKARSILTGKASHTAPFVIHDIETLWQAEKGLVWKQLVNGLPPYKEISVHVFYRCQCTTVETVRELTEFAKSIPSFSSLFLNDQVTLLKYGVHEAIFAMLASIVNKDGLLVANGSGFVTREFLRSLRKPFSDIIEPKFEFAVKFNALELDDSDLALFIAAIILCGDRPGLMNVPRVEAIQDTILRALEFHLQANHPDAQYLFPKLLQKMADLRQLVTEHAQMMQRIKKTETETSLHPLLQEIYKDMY
Sequence of Peroxisome proliferator-activated receptor gamma (Homo sapiens) (P37231 whole entry, looked up): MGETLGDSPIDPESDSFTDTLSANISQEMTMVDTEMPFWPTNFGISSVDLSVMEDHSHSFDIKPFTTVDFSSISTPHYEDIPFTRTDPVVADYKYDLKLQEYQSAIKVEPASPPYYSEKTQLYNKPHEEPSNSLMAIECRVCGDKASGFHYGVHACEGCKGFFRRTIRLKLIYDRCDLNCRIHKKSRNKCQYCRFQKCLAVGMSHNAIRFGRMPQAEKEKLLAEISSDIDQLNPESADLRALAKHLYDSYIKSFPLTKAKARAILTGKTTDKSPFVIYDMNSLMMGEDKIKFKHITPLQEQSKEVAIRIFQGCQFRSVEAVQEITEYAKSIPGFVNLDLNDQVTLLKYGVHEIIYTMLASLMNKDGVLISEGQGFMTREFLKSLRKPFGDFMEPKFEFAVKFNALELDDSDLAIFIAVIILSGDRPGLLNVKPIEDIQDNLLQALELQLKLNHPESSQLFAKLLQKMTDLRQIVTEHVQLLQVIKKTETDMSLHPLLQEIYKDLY
Sequence of Thyroid hormone receptor beta (Homo sapiens) (P10828 whole entry, looked up): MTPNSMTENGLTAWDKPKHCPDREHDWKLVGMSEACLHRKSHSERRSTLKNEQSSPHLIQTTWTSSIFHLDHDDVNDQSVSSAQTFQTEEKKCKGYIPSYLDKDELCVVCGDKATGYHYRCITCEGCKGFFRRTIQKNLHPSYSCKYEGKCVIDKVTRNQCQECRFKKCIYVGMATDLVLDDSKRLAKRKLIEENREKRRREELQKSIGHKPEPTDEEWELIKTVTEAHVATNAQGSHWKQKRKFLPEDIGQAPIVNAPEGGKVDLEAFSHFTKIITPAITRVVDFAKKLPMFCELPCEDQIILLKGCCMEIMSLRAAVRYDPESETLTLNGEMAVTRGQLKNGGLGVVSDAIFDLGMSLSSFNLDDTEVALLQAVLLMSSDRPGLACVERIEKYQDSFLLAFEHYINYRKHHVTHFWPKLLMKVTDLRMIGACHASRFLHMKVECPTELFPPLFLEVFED
Sequence of Vitamin D3 receptor (Homo sapiens) (P11473 whole entry, looked up): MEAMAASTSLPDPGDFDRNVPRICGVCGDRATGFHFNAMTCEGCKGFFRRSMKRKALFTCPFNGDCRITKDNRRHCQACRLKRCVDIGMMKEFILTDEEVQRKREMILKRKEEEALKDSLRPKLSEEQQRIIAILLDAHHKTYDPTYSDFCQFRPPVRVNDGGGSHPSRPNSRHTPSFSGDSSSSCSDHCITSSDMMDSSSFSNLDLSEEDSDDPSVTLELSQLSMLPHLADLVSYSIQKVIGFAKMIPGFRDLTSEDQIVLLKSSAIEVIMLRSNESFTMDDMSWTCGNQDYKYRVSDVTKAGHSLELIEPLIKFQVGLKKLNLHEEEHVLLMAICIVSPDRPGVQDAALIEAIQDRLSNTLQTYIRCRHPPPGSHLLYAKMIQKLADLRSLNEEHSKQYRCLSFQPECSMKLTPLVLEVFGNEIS
Sequence of Retinoic acid receptor RXR-alpha (Homo sapiens) (P19793 whole entry, looked up): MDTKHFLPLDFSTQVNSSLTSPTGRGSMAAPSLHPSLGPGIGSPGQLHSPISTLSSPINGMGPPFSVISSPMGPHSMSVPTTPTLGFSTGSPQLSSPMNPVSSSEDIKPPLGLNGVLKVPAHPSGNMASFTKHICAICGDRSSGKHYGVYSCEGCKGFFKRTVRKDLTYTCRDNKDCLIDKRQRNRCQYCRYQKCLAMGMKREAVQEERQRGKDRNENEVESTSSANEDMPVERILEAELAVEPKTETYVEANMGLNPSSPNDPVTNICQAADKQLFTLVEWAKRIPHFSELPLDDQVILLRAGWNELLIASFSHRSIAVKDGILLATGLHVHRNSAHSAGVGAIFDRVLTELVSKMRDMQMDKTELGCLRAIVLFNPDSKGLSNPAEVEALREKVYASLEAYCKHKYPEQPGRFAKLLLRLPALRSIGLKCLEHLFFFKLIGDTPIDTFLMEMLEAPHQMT
Sequence of Peroxisome proliferator-activated receptor alpha (Homo sapiens) (Q07869 whole entry, looked up, the tested form may be a part): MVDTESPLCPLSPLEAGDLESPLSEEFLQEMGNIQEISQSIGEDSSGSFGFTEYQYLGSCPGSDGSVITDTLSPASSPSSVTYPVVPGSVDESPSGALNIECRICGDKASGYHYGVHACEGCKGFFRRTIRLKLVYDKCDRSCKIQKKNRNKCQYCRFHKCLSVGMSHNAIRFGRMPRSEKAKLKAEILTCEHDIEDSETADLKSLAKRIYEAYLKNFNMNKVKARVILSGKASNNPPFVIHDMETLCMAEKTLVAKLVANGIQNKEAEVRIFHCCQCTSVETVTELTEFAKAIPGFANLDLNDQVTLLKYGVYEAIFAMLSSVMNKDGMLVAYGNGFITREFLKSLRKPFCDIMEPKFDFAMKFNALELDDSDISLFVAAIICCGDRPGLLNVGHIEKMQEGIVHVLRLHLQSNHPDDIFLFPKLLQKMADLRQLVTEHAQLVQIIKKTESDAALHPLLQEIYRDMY
Sequence of Voltage-gated inwardly rectifying potassium channel KCNH2 (Homo sapiens) (Q12809 whole entry, looked up): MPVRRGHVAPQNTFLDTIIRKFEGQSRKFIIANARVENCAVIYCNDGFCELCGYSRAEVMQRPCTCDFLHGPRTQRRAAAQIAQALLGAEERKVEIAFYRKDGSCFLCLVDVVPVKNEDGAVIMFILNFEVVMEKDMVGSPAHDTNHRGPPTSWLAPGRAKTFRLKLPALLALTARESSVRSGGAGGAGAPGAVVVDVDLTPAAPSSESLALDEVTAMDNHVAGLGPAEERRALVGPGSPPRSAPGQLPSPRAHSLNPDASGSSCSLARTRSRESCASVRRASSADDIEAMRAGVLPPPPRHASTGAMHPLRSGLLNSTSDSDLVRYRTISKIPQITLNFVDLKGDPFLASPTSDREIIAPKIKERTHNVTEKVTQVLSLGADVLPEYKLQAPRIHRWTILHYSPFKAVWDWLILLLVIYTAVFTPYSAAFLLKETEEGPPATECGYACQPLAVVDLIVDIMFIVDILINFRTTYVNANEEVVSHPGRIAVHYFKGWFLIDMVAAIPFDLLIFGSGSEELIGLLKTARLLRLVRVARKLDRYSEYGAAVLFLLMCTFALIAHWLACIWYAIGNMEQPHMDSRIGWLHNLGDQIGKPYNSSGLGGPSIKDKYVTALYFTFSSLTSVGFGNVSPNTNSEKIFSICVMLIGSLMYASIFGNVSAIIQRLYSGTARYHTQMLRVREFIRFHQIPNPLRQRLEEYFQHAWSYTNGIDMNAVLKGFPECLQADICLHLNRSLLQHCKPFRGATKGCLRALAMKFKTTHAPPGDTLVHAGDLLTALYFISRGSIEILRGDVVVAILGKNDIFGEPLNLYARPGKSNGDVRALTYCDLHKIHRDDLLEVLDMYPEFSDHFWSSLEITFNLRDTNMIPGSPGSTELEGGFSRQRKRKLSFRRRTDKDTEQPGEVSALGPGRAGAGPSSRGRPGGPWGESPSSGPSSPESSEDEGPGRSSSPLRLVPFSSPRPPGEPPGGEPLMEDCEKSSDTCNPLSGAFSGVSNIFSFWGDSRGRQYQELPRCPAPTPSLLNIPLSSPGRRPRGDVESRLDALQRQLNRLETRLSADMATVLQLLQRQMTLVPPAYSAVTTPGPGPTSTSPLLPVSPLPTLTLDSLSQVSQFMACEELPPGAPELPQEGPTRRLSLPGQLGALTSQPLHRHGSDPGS
Sequence of Nuclear receptor subfamily 1 group I member 2 (Rattus norvegicus) (Q9R1A7 whole entry, looked up): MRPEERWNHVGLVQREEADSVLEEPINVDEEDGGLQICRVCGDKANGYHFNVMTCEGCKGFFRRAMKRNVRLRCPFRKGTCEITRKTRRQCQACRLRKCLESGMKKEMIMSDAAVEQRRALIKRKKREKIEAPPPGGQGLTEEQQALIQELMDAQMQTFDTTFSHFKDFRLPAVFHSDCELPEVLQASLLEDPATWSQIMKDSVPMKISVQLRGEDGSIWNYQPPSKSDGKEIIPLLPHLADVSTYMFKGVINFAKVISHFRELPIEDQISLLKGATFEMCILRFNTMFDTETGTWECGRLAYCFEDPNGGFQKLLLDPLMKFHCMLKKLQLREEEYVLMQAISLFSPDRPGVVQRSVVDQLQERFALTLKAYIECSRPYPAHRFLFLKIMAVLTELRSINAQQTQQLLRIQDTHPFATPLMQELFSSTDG

For the compound `CCCCC(CC)COC(=O)/C=C\C(=O)OCC(CC)CCCC` (stereo not given), in assay [1], the outcome was inactive.

Turning to `O=[N+]([O-])c1cccc(C(F)(F)F)c1`, the result in [1] was inactive.

`Nc1ccc(Cl)cc1[N+](=O)[O-]`: in assay [1], the outcome was inactive.

In the case of `[CH3][Sn]([CH3])([Cl])[Cl]`, the compound was classed as inactive in [1], in [7] and in [21]. For the same compound, the max response is 1.89% in [2]; -2.31% in assay [10]; -24.3% (inactive) in assay [11]; -1.2% (inactive) in assay [15]; 3.28% (inactive) in assay [17]; -9.37% (inactive) in assay [18]. The max response in assay [20] is -0.47% (inactive). Also, the Potency result in assay [3], in assay [4], in assay [5], in assay [6], in [8] and in [9] was “inactive” throughout. Moreover, the Potency entry in [16] and in assay [19] was “inactive” throughout. Besides, the activity change % (negative = inhibition) in assay [12] is 0.969% (inactive). The figures for the activation in assay [13] and in assay [14] were 0.645% (inactive) and -0.285% (inactive), respectively.

As for `c1ccc2c(c1)Oc1ccccc1S2`, the compound was called inactive in [1]. In assay [22], the Potency is 28.2 µM (active).

With `CC/C=C/CCCCCCCCCCOC(C)=O`, the call in assay [1] was inactive.

For the compound `CC(C)C(C(=O)OC(C#N)c1cccc(Oc2ccccc2)c1)c1ccc(Cl)cc1` (stereo not given), the result in assay [1] was inactive. Further, the max response was -0.258% in assay [2], 0.669% (inactive) in assay [15] and -14.8% (inactive) in assay [17]. Moreover, the Potency result in [3], in assay [4], in [5], in assay [9], in [16] and in [19] was “inactive” throughout. In addition, the activation in [23] was 0.961% (inactive); in [14] it was 2.62% (inactive).

On to `C=CC(C)(O)CCCC(C)CCCC(C)CCCC(C)C` (stereo not given), for which the outcome in assay [1] was inactive.
